Bioassay records from PubChem.
AmpC inh no detg = blocks E. coli AmpC beta-lactamase in detergent-free assay | 0.52% of 330,000 active | P00811 | AID 485341 | AmpC nitrocefin hydrolysis, absorbance 480 nm, 0.0001% Triton | Potency, µM (doses to about 57.1 µM), inactives show top-dose activity change, negative = inhibition, most hits filed as inhibitors;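 also: plate controls were no compound for no effect and no enzyme for full effect; nearly all actives have a fitted effect of over 20% in size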
Target sequence (P00811 whole entry, looked up): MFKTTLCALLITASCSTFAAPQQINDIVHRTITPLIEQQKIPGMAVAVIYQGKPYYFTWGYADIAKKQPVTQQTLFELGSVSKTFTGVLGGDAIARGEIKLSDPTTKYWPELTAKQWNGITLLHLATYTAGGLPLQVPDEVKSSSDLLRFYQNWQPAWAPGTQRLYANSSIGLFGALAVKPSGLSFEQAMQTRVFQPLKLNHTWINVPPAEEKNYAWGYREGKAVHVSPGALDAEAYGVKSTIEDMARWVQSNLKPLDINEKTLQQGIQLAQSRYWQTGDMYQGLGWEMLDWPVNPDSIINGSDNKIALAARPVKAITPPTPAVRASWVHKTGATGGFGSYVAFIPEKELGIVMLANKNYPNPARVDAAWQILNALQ
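20 mM phosphate pH 7.0 + 0.01% (detergent screen) or 0.0001% Triton X-100; 5.3 nM AmpC reagent; cpd preinc 15 min RT; nitrocefin (800 uM stock) to start; A480 q20 s × 4 min; Activity was normalised to no-enzyme and no-compound control wells.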
Sm TGR block = inhibitors of Schistosoma mansoni thioredoxin glutathione reductase | Q962Y6 | purified TGR, DTNB reduction, TNB absorbance 405 nm | Potency, µM (series often up to 114 µM), for the others: top-dose activity change, negative = inhibition, usual class: inhibitors | 3% of 360,000 active; also: nearly all actives have a fitted effect of over 60% in size
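Kinetic colorimetric format: TGR-catalysed, NADPH-driven DTNB reduction monitored via TNB absorbance. Enzyme dispensed at 20 nM; compound exposure 15 min at room temperature before reaction start.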
FBPA Giardia inh = Giardia lamblia aldolase inhibition; A8B2U2; purified Giardia FBPA; Potency, µM (highest dose often 59.6 µM), for inactives: at the highest dose activity, negative = inhibition, usual class: inhibitors; 0.71% of 290,000 active; AID 2451; also: nearly all actives have a fitted effect of over 55% in size
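Giardia FBPA (40 nM reagent) was preincubated 10 min at RT with compound (up to 57.5 uM final), then substrate plus GAPDH/TPI/NAD/arsenate coupling system with diaphorase/resazurin was added; resorufin fluorescence (525/598 nm) was read after 20 min.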
AmpC detergent = AmpC beta-lactamase inhibition with detergent present; AmpC hydrolysis of nitrocefin, absorbance 480 nm, 0.01% Triton; Potency, µM (highest dose often 114 µM), inactives show at the top dose activity change, negative = inhibition, most hits filed as inhibitors; 0.041% of 370,000 active;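 also: 0% = no-compound wells and -100% = no-enzyme wells; nearly all actives have a fitted effect of over 25% in size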
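20 mM phosphate pH 7.0 + 0.01% (detergent screen) or 0.0001% Triton X-100; 5.3 nM AmpC reagent; cpd preinc 15 min RT; nitrocefin (800 uM stock) to start; A480 q20 s × 4 min; Activity was normalised to no-enzyme and no-compound control wells.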
* marks the source's active call; other numbers are inactive results; ? = inconclusive; / = no result shown; ! = a repeat was not active; [ ] = remark or other dose. Shown are actives, neighbours in structure and some others; about 3.6% of the full set was active somewhere. Calls follow the shape of the dose curve; as a rule, active = well fitted curve in the direction sought with a large enough effect; inconclusive = small, poorly fitted or top-dose-only effect, or another doubt; inactive = no such curve, though single readings can be large; an effect the other way counts as inactive or inconclusive. Unless noted, % is scaled to controls: 0 for no effect and ±100 for the full control effect; potency is read from the fitted curve at half-maximal effect.

SMILES | AmpC inh no detg | Sm TGR block | FBPA Giardia inh | AmpC detergent
CS(=O)(=O)c1ccc(Cl)c(NC(=O)c2cc(=O)[nH]c3ccc(S(=O)(=O)N4CCOCC4)cc23)c1 | -3% | -1% | / | -2%
CC(C)OC(=O)c1c(NC(=O)C2CC=CCC2C(=O)O)sc2c1CCCCC2 (stereo not given) | -34% | -23% | 13% | 0%
Cc1[nH]n(-c2ccccc2)c(=O)c1C=Nc1ccc2[nH]c(=O)[nH]c2c1 | -3% | 10% | -2% | 2%
Cc1ccc(C(c2c(O)cc(C)n(Cc3ccco3)c2=O)N2CCC(C)CC2)cc1 (stereo not given) | / | 10µM* | / | 20%
COc1ccc(S(=O)(=O)N=C2C=C(C)C(=O)C(C)=C2)cc1 | -39% | 32µM* | -6% | -4%
Cn1ccnc1P(=S)(c1nccn1C)N1CCOCC1 | -14% | -3%[11.4 µM] | -13% | -9%
CCN1CCCC1CNC(=O)CN1C(=O)COc2ccc(C)cc21 (stereo not given) | 25µM* | 2% | -6% | 7%
COc1ccc(NC(=S)Nc2ccc3nc(C)c(C)nc3c2)cc1 | -15% | 22µM* | ? | -4%
Cc1cc(C(=O)CS(=O)(=O)c2ccc(F)cc2)cc(C)c1OC(=O)N(C)C | 42% | -2% | 0% | -5%
O=C(Cc1ccccc1)Nc1cccc(N2C(=O)C=CC2=O)c1 | -30% | 0.45µM* | -15% | ?
O=C(COC(=O)c1ccccc1C(=O)c1ccc(Cl)c([N+](=O)[O-])c1)NC1CC1 | 4% | 22µM* | -10% | -6%
CCc1ccc(NC(=O)c2cc(CN3CCOCC3)on2)cc1 | / | 1% | / | 17%
O=C(/C=C/c1ccco1)Nc1cccnc1Cl | -8% | 5.6µM* | -20% | 4%
COc1cc(NC(=O)c2nn(C)c3c2COc2ccccc2-3)cc(OC)c1OC | / | 32µM* | / | 4%
COc1ccc(NC(=O)N2CC[C@@]3(CCCNC3)C2)cc1 | / | / | 0% | /
N#C/C(=C/c1ccc(-c2ccc(S(N)(=O)=O)cc2)o1)C(=O)Nc1ccccc1 | 16µM* | -5% | -1% | -10%
CCOC(=O)c1c(N)n(Cc2ccco2)c2nc3ccccc3nc12 | 1% | 45µM* | -15% | ?
O=C(Nc1nccs1)c1cccc(NC(=O)C(F)(F)F)c1 | -20% | 13% | -3% | -7%
COc1ccc(CNc2cc(-c3ccccc3Cl)ncn2)c(OC)c1 | / | / | -7% | /
COc1ccc(C2C3=C(CC(c4ccco4)CC3=O)Nc3ccccc3N2C(C)=O)cc1 (stereo not given) | 6% | 15% | 2% | ?
CC(OC(=O)c1cccc(S(=O)(=O)N2CCN(C)CC2)c1)C(=O)Nc1ccc(C(N)=O)cc1 (stereo not given) | -15% | -2% | / | -15%
COC(=O)C1CCN(C2CC(=O)N(c3cc(C)cc(C)c3)C2=O)CC1 (stereo not given) | 0% | ? | 1% | -11%
CCOC(=O)c1c(CCl)nc2ccccc2c1-c1ccccc1 | -41% | 25µM* | -8% | -6%
CC(C)NC(=O)c1c(O)c2cccc3c2n(c1=O)CCC3 | -20% | 1% | 6% | -10%
Cc1cc(O)c(C(c2cccc(F)c2)N2CCC(C)CC2)c(=O)n1Cc1ccco1 (stereo not given) | / | 25µM* | / | -1%
SMILES | AmpC inh no detg | Sm TGR block | FBPA Giardia inh | AmpC detergent
O=C(O)/C=C/C(=O)c1ccc2c(c1)CCc1ccccc1-2 | -34% | 0.56µM* | / | -6%
Cc1ccc(CNC(=O)C(C)n2nc(C)c3sc4ccccc4c3c2=O)cc1 (stereo not given) | / | 4% | / | 4%
Cc1[nH]c2ccccc2c1C(O)CN1CCC2(CC1)OCCO2 (stereo not given) | -17% | 16µM* | 1% | -5%
Cc1cc(C(=O)CS(=O)(=O)c2ccc(Cl)cc2)cc(C)c1O | -47% | 4.5µM* | -5% | 5%
CC(=O)CCc1oc2c([N+](=O)[O-])cccc2c1-c1ccc(C)o1 | 39% | 11µM* | -1% | -1%
Cc1ccc(C2CC(=O)N3CN(c4ccc(Br)cc4)CSC3=C2C#N)o1 (stereo not given) | -40% | 28µM* | ? | 3%
O=C(Nn1c(C2CCCCC2)nc2ccccc2c1=O)c1cc(Cl)ccc1[N+](=O)[O-] | -12% | 2% | 0% | 4%
O=C(CN1C(=O)c2ccccc2C1=O)Nc1sc2c(c1C(=O)NCc1ccco1)CCCC2 | -32% | -20% | 1% | ?
CCn1c(=NC(=O)c2ccco2)sc2cccc(F)c21 | 3.5µM* | -2% | -18% | ?
Cn1ncc(SCc2ccccc2)c(Cl)c1=O | -14% | 6% | 8% | 0%
O=c1c(-c2ccccc2)coc2cc(O)cc(O)c12 | / | / | 20µM* | /
O=C1CSC(=Nc2ccc(O)cc2)N1 | 4% | 10% | 3% | 0%
CS(=O)(=O)Oc1ccc(Br)c2cccnc12 | 4% | -20% | -9% | 3%
CC(NC(=O)Cn1ccc2cc(S(=O)(=O)N3CCCCCC3)ccc21)c1ccccc1 (stereo not given) | / | 2% | / | 22%
NC(=O)c1c(NC(=O)C2CC=CCC2C(=O)O)sc2c1CCCCC2 (stereo not given) | -42% | 50µM* | 0% | -3%
O=C(c1cccc(Cl)c1)N1CCCC(C(=O)N2CCN(c3ccccc3)CC2)C1 (stereo not given) | 95% | -17% | 5% | ?
O=C(NN1C(=O)C2C3C=CC(O3)C2C1=O)c1cccc(Br)c1 (stereo not given) | 0%[2.29 µM] | 22µM* | 5% | -3%
CCOc1cc(/C=C(\C#N)C(=O)Nc2ccccn2)ccc1O | -15% | 18µM* | ? | ?
C/C(=N\Nc1nc2ccccc2c(=O)n1O)c1ccco1 | -14% | 40µM* | -11% | -1%
COc1ccc(-c2ccc(CCC(=O)O)n2CC(C)C)cc1 | -33% | 10µM* | 17% | -5%
CCOC(=O)C1CCCN(C(c2ccccn2)c2c(C)[nH]c3ccccc23)C1 (stereo not given) | 41% | 0.32µM* | 1% | 1%
CCn1c2ccccc2c2cc(NC(=O)CSc3nnc(C4CC4)n3Cc3ccco3)ccc21 | 63% | 7.9µM* | -8% | -6%
CC(=O)Nc1ccc(NC(=O)CSc2ccc(-c3cccs3)nn2)cc1 | -40% | -7% | 0% | -14%
Cc1[nH]n(-c2ccccc2)c(=O)c1C=Nc1ccc(S(=O)(=O)N=C(N)N)cc1 | -15% | -6% | -5% | 2%
COc1ccc(C(=O)/C=C/C(=O)N(CC(=O)NC2CCCCC2)Cc2ccc(F)cc2)c(O)c1 | 31% | 3.5µM* | 2% | 2%
